Calls of active or inactive are those of the source.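 The calls were made as follows: active = fitted half-maximal concentration AC50 at or below ten times the highest valid tested dose, with signal falling as DNA is displaced (actives reach about 34 µM in these data); inconclusive = flat fit at moderate signal loss, or poor fit quality; inactive = the rest, including signal rising instead of falling.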
Assay: acridine orange-DNA binding displacement – biochemical, fluorescence polarization, cherry-picked samples, set 2, artefact control for KSHV LANA DNA-binding inhibitor project, dose response (AID 504727)
Details: series mostly up to 35 µM

| Structure (SMILES) | AC50 |
| --- | --- |
| COCCCNc1c2c3c(cccc3[nH]c1=O)C(=O)c1ccccc1-2 | 0.63 µM (active) |
| Brc1ccc(-c2noc(COc3ccc4c(c3)CCC4)n2)o1 | inactive |
| N#CCCN(CCC#N)C(=O)C1c2ccccc2Oc2ccccc21 | inactive |
| COC(=O)c1ccccc1-c1c2ccc(=N)cc-2oc2cc(N)ccc12 | 0.035 µM (active) |
| COC(=O)c1ccc(Oc2nc(Nc3ccc(F)cc3)nc(N3CCCC3)n2)cc1 | inactive |
| Cc1ccc(C(CC(=O)N2CCCCC2)c2ccccc2)c(O)c1C (stereo not drawn) | inactive |
| N#C/C(=C\c1ccc(-c2ccccc2[N+](=O)[O-])o1)C(N)=O | inactive |
| Cn1c(Cl)c(C(=O)Nc2ccc(Cl)cc2)c2ccccc21 | inactive |
| CCOC(=O)N1CCN(C(=S)NC(=O)c2cccc(OC)c2)CC1 | inactive |
| COc1ccc(NS(=O)(=O)c2ccc(C)c(C(=O)N(C)Cc3ccc(OC)cc3OC)c2)cc1 | inactive |
| Cc1nn(C)c(C)c1N1C(=O)c2cccc3c(N)ccc(c23)C1=O | 0.768 µM (active) |
| CC(C)CCN1C(=O)c2cccc3c(N)ccc(c23)C1=O | 7.39 µM (active) |
| COc1ccc(NC(=O)CN(C)CC(=O)Nc2ccc(N3CCOCC3)cc2)c([N+](=O)[O-])c1 | inactive |
| Nc1cccc(N2C(=O)c3cccc4c(N)ccc(c34)C2=O)c1 | 5.76 µM (active) |
| Cc1ccc(NC(=O)CN(C)C(=O)c2nn(C)c(=O)c3ccccc23)cc1 | inactive |
| O=c1[nH]c(=S)[nH]c2c1C(c1ccc(Br)cc1)c1c([nH]c(=S)[nH]c1=O)O2 | inactive |
| Cc1cnc(NC(=O)Cc2c[nH]c3ccccc23)s1 | inactive |
| COc1ccc(-c2cnc3n2CCCCC3)cc1 | inactive |
| CCN(CC)c1ccc2cc(S(=O)(=O)c3ccc(Cl)cc3)c(=O)oc2c1 | 6.87 µM (active) |

| Structure (SMILES) | AC50 |
| --- | --- |
| C=CC1=C(C(=O)O)N2C(=O)[C@@H](NC(=O)/C(=N/OCC(=O)O)c3csc(N)n3)[C@H]2SC1 | inactive |
| COc1cc(CN2CC(=O)N(c3cc(Cl)ccc3C)C2=S)cc(OC)c1OC | inactive |
| Cc1cccc(N2C(=O)c3cccc4c(N)ccc(c34)C2=O)c1 | 4.82 µM (active) |
| COc1ccc(NS(=O)(=O)c2cccc3ccccc23)cc1 | inactive |
| O=C(O)c1cccc(-n2cccc2/C=C/[N+](=O)[O-])c1 | inactive |
| NC(=S)N/N=C/c1cn(CCC(=O)O)nc1-c1cccc(Br)c1 | inactive |
| COc1ccc(NC(=O)NS(=O)(=O)c2ccc(C)cc2)cn1 | inactive |
| CCN(C(=O)COC(=O)CNS(=O)(=O)c1ccc(SC)c([N+](=O)[O-])c1)C1CCCCC1 | inactive |
| FC(F)(F)c1nnc(-c2ccccc2)nc1N1CCCC1 | inactive |
| O=C1C=C(c2ccoc2)N2CCC[C@H]2C1 | inactive |
| O=C(O)c1ccc2c(c1)C(=O)/C(=C\c1ccco1)C2=O | inactive |
| CCOC(=O)c1sc(NC(=O)CSC(=S)N2CCN(C)CC2)nc1C | inactive |
| O=C(O)C1(c2ccccc2)CCN(S(=O)(=O)c2ccc(Cl)s2)CC1 | inactive |
| CC(C)C(=O)N1CCN(c2ccccc2NC(=S)NC(=O)c2ccco2)CC1 | inactive |
| COC(=O)c1ccc(OCC(O)CN2CCC(C)CC2)cc1 (stereo not drawn) | inactive |
| COc1cccc(NC(=O)N(CCN(C)C)C(C)c2cccnc2)c1 (stereo not drawn) | inactive |
| COc1ccc2nc3ccccc3[n+]([O-])c2c1 | 26 µM (active) |
| Cn1c2ccccc2c2cnn(CC(=O)Nc3cccc(F)c3)c(=O)c21 | inactive |
| Cc1ccc(-c2nnn(CC(=O)NC3CCN(Cc4ccccc4)CC3)n2)cc1 | inactive |
